Reference: PubChem BioAssay (NCI)
“And” between values parts separate entries of the source, which are not always exact repeats. Identical values can stand only once. About 83,000 compounds went through this panel and 20% of them were active in at least one assay; those are over-represented in the sample as a whole.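 Single-dose data. Exposure time 48 hours. Values below 10 considered active.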 A number with no mark means an inactive call. The source made the active and inactive calls. Where a SMILES comes first, the peptide text is derived from it. [ ]: non-standard residue; d: D form. ξ: configuration not given here. ξV = CC(C)C(N)C(=O)O

These compounds were tested on EKVX NSCLC (assay: NCI-60 one-dose screen, 48 h (100 = growth as untreated, 0 = no growth, -100 = all killed)). Conditions: 0.0025 µM.
Protocol: Growth inhibition of the EKVX human Non-Small Cell Lung tumor cell line is measured as a screen for anti-cancer activity. Cells are grown in 96 well plates and exposed to the test compound for 48 hours. Compounds are tested at a single concentration, which is 10^-5 M for most compounds. The reported endpoint is percent growth (GI% or GIPRCNT), where numbers from 0 - 100% represent growth inhibition, and numbers from -100% - 0 represent cell death. For example, a value of 40 represents 60% growth inhibition. A value of 0 means no net growth occurred over the course of the experiment. A value of -40 indicates 40% of cells at the beginning of the experiment died by the end of the experiment. A value of -100 means all cells are dead at the end of the experiment.
NCI-60 Human Tumor Cell Lines Screen was performed using the standard one-dose NCI protocol, which is described in more detail at https://dtp.cancer.gov/discovery_development/nci-60/default.htm.
Compounds with GIPRCNT values below 10 were considered active. Activity score was based on GIPRCNT using the following formula: […]
Score is 0 for GIPRCNT values of 100 or above, 50 for GIPRCNT values of 0, and 100 for GIPRCNT values of -100.

SMILES	growth
COc1cccc2c1C(=O)c1c(O)c3c(c(O)c1C2=O)C[C@@](O)(C(=O)CO)C[C@@H]3OC1CC(N)C(O)C(C)O1 (stereo not given in full)	102%

Same assay, conditions: 1 µM

SMILES	growth
COc1cccc2c1C(=O)c1c(O)c3c(c(O)c1C2=O)C[C@@](O)(C(=O)CO)C[C@@H]3OC1CC(N)C(O)C(C)O1 (stereo not given in full)	65.8%

Same assay, conditions: 2.5 µM

SMILES	growth
COc1cccc2c1C(=O)c1c(O)c3c(c(O)c1C2=O)C[C@@](O)(C(=O)CO)C[C@@H]3OC1CC(N)C(O)C(C)O1 (stereo not given in full)	88.8%

Same assay, conditions: 10 µM

SMILES	growth
COc1cccc2c1C(=O)c1c(O)c3c(c(O)c1C2=O)C[C@@](O)(C(C)=O)C[C@@H]3OC1CC(N)C(O)C(C)O1 (stereo not given in full)	-3.48% (active)
NNc1c2ccccc2nc2ccccc12	58.3%
CSC1SCC2C(=O)N(C)C(C(C)C)C(=O)OCC(NC(=O)c3cnc4ccccc4n3)C(=O)NC(C)C(=O)N(C)C1C(=O)N(C)C(C(C)C)C(=O)OCC(NC(=O)c1cnc3ccccc3n1)C(=O)NC(C)C(=O)N2C (stereo not given)	-8.18% (active)
OC(CN1CCCC2CCCCC21)c1cc2ccccc2c2ccccc12 (stereo not given)	42.3%
CC1=CC(C)=Nc2ccc(Cl)cc2N1	108%
CO[C@H](C(=O)[C@@H](O)[C@@H](C)O)[C@@H]1Cc2cc3cc(OC4CC(OC5CC(O)C(O)C(C)O5)C(O)C(C)O4)c(C)c(O)c3c(O)c2C(=O)[C@H]1OC1CC(OC2CC(OC3CC(C)(O)C(O)C(C)O3)C(O)C(C)O2)C(O)C(C)O1 (stereo not given in full)	16.8%
CC(=O)OCC(OC(C)=O)C(OC(C)=O)C(OC(C)=O)C(OC(C)=O)C(/C=N/Nc1ccccc1)=N/Nc1ccccc1 (stereo not given)	60%
COc1ccc(CC(=O)c2ccc(O)cc2O)cc1	104%
CCN1/C(=C/C=C/C=C/c2sc3ccccc3[n+]2CC)Sc2ccccc21	-31.9% (active)
O=C1NC(=O)c2cc([N+](=O)[O-])ccc21	103%
CC[N+](CC)=c1ccc2nc3c(cc(N)c4ccccc43)oc-2c1	-66.6% (active)
NNc1ccc2ccccc2c1	76.7% and 93%
O=C(O)COc1ccc(OCC(=O)O)cc1	51.8%
O=C1C=CC(=CC=C2C=CN(CCCCCCCCCCCO)C=C2)C=C1	26.3%
Nc1nc(=S)c2ncn(C3OC(CO)C(O)C3O)c2[nH]1 (stereo not given)	110% and 23.3%
Nc1ccc2cc3ccc(N)cc3nc2c1	88.3% and 25.2%
O=C(C(=Cc1ccccc1)C(=O)c1ccccc1)c1ccccc1	79.2% and 103%
Clc1ccc(/C=C/c2ccccn2)c(Cl)c1	58.9%
O=[N+]([O-])C1=C(c2ccccc2)SC=C(c2ccccc2)S1	92.3%

SMILES	growth
CC(C)C(NC(=O)CN)C(=O)O (stereo not given) (H-Gly-[ξV]-OH)	102% and 103%
OCC1OC(n2cnc3c(=S)nc[nH]c32)C(O)C1O (stereo not given)	106% and 119%
COc1cccc2c1C(=O)c1c(O)c3c(c(O)c1C2=O)C[C@@](O)(C(=O)CO)C[C@@H]3OC1CC(N)C(O)C(C)O1 (stereo not given in full)	24.6%
CC(C)(C)CC(C)(C)c1ccc(OCCO)cc1	122%
CCCCCCCCCCSC(=N)N	92.1%
Cc1cc(O)c(C(C)C)cc1Cl	103%
O=C(Nc1ccc(C(=O)O)c(O)c1)c1ccccc1	98.9% and 93.7%
COC1OCC(O)C(O)C1O (stereo not given)	99.1%
COc1c(O)cc2oc3cc(O)c(CC=C(C)C)c(O)c3c(=O)c2c1CC=C(C)C	54%
Clc1cc(Cl)c(Cl)nn1	115%
Oc1ccc(N=Nc2ccccn2)c(O)c1	24.1%
CCC(C)(C)c1cc(O)c(C(C)(C)CC)cc1O	43.4%
C[n+]1c2cc(N)ccc2cc2ccc(N)cc21	-23.9% (active) and 5.67% (active) and -26.5% (active)
CCCC1CCC(=C2C(=O)CCC2=O)O1 (stereo not given)	86.2% and 101%
CCCCCC(C)c1ccc(O)c(C)c1 (stereo not given)	108%
NC1=C(Cl)C(=O)c2ccccc2C1=O	107%
O=C(/C=C/c1cccnc1)c1ccccc1	103%
CCCCCCCCCCCCSC(=NC)NC	71.1%
